Inconclusive results are not listed. Unmarked numbers belong to inactive results. The source made the active and inactive calls. The call rests on the fitted dose curve; in most records, active means well fitted cell-killing curve with a large enough effect in the repeat runs; inconclusive means weak or mixed curves, or effect the other way; inactive means no such curve, though single readings can be large or run the other way. Positions of bridges follow the written chain, without caps; N, C: chain ends. Non-standard residues stand in square brackets, D forms with d. Residues, ends and D or L forms follow the SMILES beside them. hArg = N=C(N)NCCCC[C@H](N)C(=O)O; Mpa = O=C(O)CCS
On the % scale 0 is the no-effect control and ±100 the full control effect.

The nature of this experiment: qHTS assay to identify small molecule antagonists of the sonic hedgehog signaling (Shh) pathway - cell viability counter screen (AID 1259367). Further: nearly all actives have a fitted effect of over 55% in size. As to conditions: NIH/3T3 Gli1-Luc viability, CellTiter-Fluor, 24 h; series mostly up to 92.4 µM. The text has this: National Center for Advancing Translational Sciences [NCATS]
NIH Chemical Genomics Center [NCGC]
U.S. Environmental Protection Agency [EPA]
National Institutes of Environmental Health Sciences [NIEHS]
National Toxicology Program [NTP]
U.S. Food and Drug Administration [FDA]
The sonic hedgehog (Shh) pathway is essential for normal embryonic development. Dysregulation of the Shh pathway can cause severe developmental defects in organs. Therefore chemicals that interfere with the pathway are potential developmental toxicants. A cell line designated 3T3Gli1-Luc (DMB/OARSA/CFSAN/FDA, Laurel, MD), a NIH/3T3 derived clone containing stably integrated Gli1-Luc reporter is used to detect chemical interference of the Shh pathway, by changes in the expression of the firefly Luc gene under the control of the Gli1 transcriptional response element. This cell line was used to screen Tox21 libraries for identifying and prioritizing the potential developmental toxicants that interfere Shh pathway. Conditioned medium-stimulated mode was used to screen for chemicals inhibiting Shh signaling. The cytotoxicity of the compounds was tested in parallel by measuring the cell viability using CellTiter-Fluor assay system (Promega, Madison, WI) in the same wells.
Tox21 Assay Protocol Summary:
3T3 Gli1-Luc cells were dispensed at 2,000 per well in 5uL of culture medium into white solid bottom 1536-well plates (Greiner Bio-One, Monroe, NC) using a Multidrop Combi (Thermo Scientific, Waltham, MA) dispenser. The assay plates were incubated at 37 C and 5% CO2 for 4hr, and then 23nL of compounds dissolved in DMSO and positive control were transferred using a Pintool station (Wako, San Diego, CA). The compound transfer was followed by the addition of 1ul conditioned medium or assay buffer using two separate tips of Flying Reagent Dispenser (FRD, Aurora Discovery, San Diego, CA). The assay plates were incubated at 37C and 5% CO2 for 24hr. For viability read, after 23hr of compound treatment, 1uL of CellTiter-Fluor reagent (Promega Corporation, Madison, WI) was added to each well of the assay plates using Flying Reagent Dispenser (FRD, Aurora Discovery, San Diego, CA) and incubated the assay plates at 37C for 1hr. The fluorescence signal was quantified using a ViewLux plate reader (Perkin Elmer, Shelton, CT).
(In general: Quantitative high-throughput screening tests each substance at several concentrations.)
Consider `CCCCCCCCCCCCCCC(=O)NC(CO)CCCCCCCCCCCCCC` (stereo not given), for which the call was inactive.
For `COc1nc(N)nc2nc[nH]c12`, the molecule was called inactive.
Take `O=C1NC(c2ccccc2)(c2ccccc2)C(=O)N1COP(=O)(O)O`: the molecule was classed as inactive.
Consider `CCCCOCC(C)O` (stereo not given), for which the result was inactive.
For the molecule `O=Cc1cc2ccccc2o1`, the molecule was classed as inactive.
Same read-out and setting: to `COc1cc2c(cc1OC)CN(C(=O)[C@H](C)N[C@@H](CCc1ccccc1)C(=O)O)[C@H](C(=O)O)C2` belongs “inactive”.
As for `CCC(=O)CC`, the outcome was inactive.
In the case of `c1ccc2c(CC3=NCCN3)cccc2c1`, the result was inactive.
For `CCNC(=O)NCc1cccc(Cl)c1`, the result was inactive.
As for `CN(C)C(C)(C)CO`, the outcome was inactive.
On the same count and under the same terms, the value for `CC1(C)O[C@H]2CC(=O)OC[C@]23[C@H]2CC[C@@]4(C)[C@H](c5ccoc5)OC(=O)[C@H]5O[C@]54[C@]2(C)C(=O)C[C@@H]13` was “inactive”.
The same measure, in the same setting: to `COS(=O)(=O)O` belongs “inactive”; to `CC(C)NC(=O)c1ccc(C=O)cc1`, “inactive”; to `CC(C)=CCC[C@@](C)(O)[C@H]1CC=C(C)CC1`, “inactive”.
On to `NC(=O)[C@@H]1CSSCCC(=O)N[C@@H](CCCCN=C(N)N)C(=O)NCC(=O)N[C@@H](CC(=O)O)C(=O)N[C@@H](Cc2c[nH]c3ccccc23)C(=O)N2CCC[C@H]2C(=O)N1` ([Mpa][hArg]GDWPC-NH2; disulfide 1-7), for which the call was inactive.
For the molecule `O=C1c2ccccc2C(=O)c2cc(Cl)ccc21`, the viability change, negative = cytotoxic was 1.09% [at 8.39 µM].
Consider `O=C(O)[C@H](O)c1ccccc1`, for which the molecule was classed as inactive.
Regarding `c1ccc2cnccc2c1`, the molecule was called inactive.
As to `CC(C)Nc1ccccc1`, the molecule was classed as inactive.
Take `O=[N+]([O-])c1c(Cl)cc(Cl)cc1Cl`: the outcome was inactive.
Regarding `CCCCSCCCC`, the result was inactive.
Same read-out and setting: the value for `OCC1CCC(CO)CC1` (stereo not given) was “inactive”; that for `C=CCOC(=O)CCCCCC` was “inactive”; that for `CCOCCOCC` was “inactive”.
Regarding `O=C1CCC(=O)N1Cl`, the molecule was called inactive.
Turning to `COc1cc2c(cc1OC)C(=O)C(CC1CCN(Cc3ccccc3)CC1)C2` (stereo not given), the outcome was inactive.
Still for that read-out and setting: to `CC(=O)O[C@H]1C[C@@H]2CC[C@@]1(C)C2(C)C` belongs “inactive”; to `CCC(C(=O)OCCN1CCOC(c2ccccc2)C1C)c1ccccc1` (stereo not given), “inactive”.
On the same count and under the same terms, the value for `O=C[O][Al]([O]C=O)[O]C=O` was “inactive”; that for `Cc1ccccc1C(N)=O` was “inactive”.
Same read-out and setting: the value for `CC(=O)C(C)O` (stereo not given) was “inactive”; that for `CN(C)CCOC(=O)C(c1ccccc1)C1(O)CCCC1` (stereo not given) was “inactive”.
Regarding `CN1C[C@@H]2C[C@H]1CN2c1cc2c(cc1F)c(=O)c(C(=O)O)cn2C1CC1`, the viability change, negative = cytotoxic was 0.743% [at 19 µM].
Turning to `CC(=O)O[C@@H]1CC2CCC1(C)C2(C)C` (stereo not given in full), the outcome was inactive.
`Cc1ccc(N)cc1S(=O)(=O)O`: the outcome was inactive.
With `CC1(C)CC(OC(=O)CCCCCCCCC(=O)OC2CC(C)(C)NC(C)(C)C2)CC(C)(C)N1`, the viability change, negative = cytotoxic is -5.84% [at 19 µM].
For `CC(C)Cn1cnc2c1c(=O)n(C)c(=O)n2C`, the outcome was inactive.
Same read-out and setting: the value for `O/N=C/C=N/O` was “inactive”; that for `O=C1CCCCO1` was “inactive”.
As to `CCOc1ccccc1OCC1CNCCO1` (stereo not given), the molecule was classed as inactive.

The record behind these values is PubChem BioAssay (Tox21).
